From PubChem BioAssay
Peg3 prom inh = inhibitors of Peg3 promoter; inhibition, % at 20 µM; 360,000 compounds, 1.7% hits; HeLa PEG-Prom luciferase reporter, luminescence, overnight;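 active means inhibition of at least 50% at 20 µM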
Shn3 3UTR inh = reduces Shn3 3'UTR luciferase signal in osteoblasts. 360,000 compounds, 0.52% hits. inhibition, % at 12.5 µM. Clone20 osteoblast Shn3 3'UTR firefly luciferase, 24 h;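 active means mean inhibition of at least 75% with every replicate also reaching 75%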
HIF-2a block = blocks HIF-2a reporter activity; 786-0 RCC cells HIF-2a reporter, luciferase luminescence, overnight; inhibition, % at 18.8 µM; 360,000 compounds, 0.72% hits; AID 624352;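 active means inhibition of the luminescence signal of 40% or more relative to plate controls, in a single-dose primary screen at 18.75 µM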
MITF TRPM1 inh = MITF TRPM1 promoter inhibition in SK-MEL-5 cells. SK-MEL-5 TRPM1 promoter luciferase, 24 h. AID 488899. inhibition, % at 12.5 µM. 330,000 compounds, 0.83% hits;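 active means mean inhibition across replicates of 60% or more, whatever share of single replicates reaches that level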
PAX8 reporter = inhibitors of PAX8 transcriptional activity in RMG-I cells. RMG-I TPO-luciferase reporter, SteadyGlo, 24 h. inhibition, % at 12.6 µM. 360,000 compounds, 1.2% hits. AID 652154;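 active means mean replicate inhibition at least 60% with every replicate also reaching 60%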;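 further: luciferase light reporting Pax8 driven TPO promoter activity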
EBV LMP1 NFkB = Epstein-Barr LMP1 NF-kappaB reporter inhibition; 350,000 compounds, 0.69% hits; inhibition, % at 12.5 µM; AID 504558; LMP1-induced NF-kappaB luciferase reporter cells, luminescence; in the data active means inhibition above about 41%
Hits are given with their value. Most compounds without a hit are left out; they make up all but 2.8% or so of the library.

For C[C@H](CO)N1C[C@H](C)[C@@H](CN(C)C(=O)Nc2cccc3ccccc23)Oc2ccc(NC(=O)Nc3ccc4c(c3)OCO4)cc2CC1=O the results were PAX8 reporter 73.5.
Screening Cc1ccccc1N1CCN(C2=NC(=O)/C(=C\c3cccs3)S2)CC1 returned Peg3 prom inh inactive, Shn3 3UTR inh inactive, HIF-2a block inactive, MITF TRPM1 inh inactive, PAX8 reporter inactive and EBV LMP1 NFkB inactive.
`Cc1nnnn1/C(=C\c1ccccc1)C(=O)OCC(=O)NC(C)(C)C` gave Peg3 prom inh inactive, Shn3 3UTR inh inactive, HIF-2a block inactive, MITF TRPM1 inh inactive and EBV LMP1 NFkB inactive.
Screening O=[N+]([O-])c1ccc2ncnc(N3CCN(Cc4ccc5c(c4)OCO5)CC3)c2c1 returned Peg3 prom inh inactive, Shn3 3UTR inh inactive, HIF-2a block inactive, MITF TRPM1 inh inactive, PAX8 reporter inactive and EBV LMP1 NFkB 42.
For Cc1ccc(NC(=O)CCC(=O)N/N=C/c2ccc([N+](=O)[O-])o2)cc1C the results were Peg3 prom inh inactive, HIF-2a block inactive, MITF TRPM1 inh 79, PAX8 reporter inactive and EBV LMP1 NFkB inactive.
`CCCN(C)C[C@H]1OCCCC[C@@H](C)Oc2ccc(NS(=O)(=O)c3ccc(C)cc3)cc2C(=O)N([C@@H](C)CO)C[C@H]1C` gave PAX8 reporter inactive.
For Cc1cc[n+](-c2[nH]c(=O)sc2/C=N/N=C(\[O-])c2ccccc2)cc1 the results were Peg3 prom inh inactive, Shn3 3UTR inh inactive, HIF-2a block inactive, MITF TRPM1 inh inactive, PAX8 reporter inactive and EBV LMP1 NFkB inactive.
`COC(=O)N1C(=O)[C@@](c2ccccc2)(C2CCCC2)N1C(=O)OC` gave Peg3 prom inh 50.1, Shn3 3UTR inh inactive, HIF-2a block inactive, MITF TRPM1 inh inactive and EBV LMP1 NFkB inactive.
`CCOc1ccc(N(CC(=O)NC2CCCC2)S(=O)(=O)c2c(C)[nH]c(=O)[nH]c2=O)cc1` gave Peg3 prom inh 72, Shn3 3UTR inh inactive, HIF-2a block inactive, MITF TRPM1 inh inactive, PAX8 reporter inactive and EBV LMP1 NFkB inactive.
Screening COc1ccc2cc(-c3cc(C(=O)OCC(=O)NC4CCS(=O)(=O)C4)c4ccccc4n3)ccc2c1 (centres undefined) returned Peg3 prom inh inactive, Shn3 3UTR inh inactive, HIF-2a block inactive, MITF TRPM1 inh inactive, PAX8 reporter inactive and EBV LMP1 NFkB 49.8.
For CCCNC(=O)N[C@@H]1CC[C@H](CCn2cc(C3CC3)nn2)O[C@@H]1CO the results were PAX8 reporter inactive.
For C[C@@H]1CN([C@H](C)CO)C(=O)c2ccccc2-c2ccccc2CO[C@@H]1CN(C)Cc1ccc(F)cc1 the results were PAX8 reporter inactive.
C[C@@H]1CN([C@@H](C)CO)C(=O)c2cccc(NC(=O)Nc3ccccc3)c2O[C@H]1CN(C)Cc1ccc(Oc2ccccc2)cc1 was read as PAX8 reporter inactive.
c1ccc(COc2ncnc3c2ncn3CCCNC2CCN(Cc3ccccc3)CC2)cc1 was read as Peg3 prom inh 61, Shn3 3UTR inh inactive, HIF-2a block inactive, PAX8 reporter inactive and EBV LMP1 NFkB inactive.
CC(=O)c1sc(NC(=O)CCS(=O)(=O)c2ccc(C)cc2)nc1C was read as Peg3 prom inh inactive, Shn3 3UTR inh inactive, HIF-2a block inactive, MITF TRPM1 inh inactive, PAX8 reporter 85 and EBV LMP1 NFkB inactive.
`COC(=O)[C@@]1(Sc2ccc(C)cc2)CC(=O)N(c2ccccc2)[C@@H]1c1ccccc1` gave HIF-2a block inactive and PAX8 reporter 64.6.
`COc1cccc(C(=O)Oc2ccccc2/C=C\C(=O)c2cc3ccccc3o2)c1` gave Peg3 prom inh 104.9, Shn3 3UTR inh inactive, HIF-2a block inactive, MITF TRPM1 inh inactive, PAX8 reporter inactive and EBV LMP1 NFkB inactive.
`COc1ccccc1-c1cn(CC[C@@H]2CC[C@H](NC(=O)CCN3CCCCC3)[C@H](CO)O2)nn1` gave PAX8 reporter inactive.
For Cc1cccc(-c2ccc3[nH]c4c(c3c2)CCN2C[C@@H]([C@H](C)O)[C@@H](N(C)C(=O)Nc3ccc(F)cc3)C[C@@H]42)c1 the results were Peg3 prom inh 100, Shn3 3UTR inh inactive, HIF-2a block inactive, PAX8 reporter inactive and EBV LMP1 NFkB inactive.
`COc1ccc(S(=O)(=O)N(C)C[C@H]2Oc3ccc(NS(C)(=O)=O)cc3CC(=O)N([C@@H](C)CO)C[C@H]2C)cc1` gave PAX8 reporter inactive.
Screening COc1ccccc1C=NN=Cc1ccccc1O returned Peg3 prom inh inactive, Shn3 3UTR inh inactive, HIF-2a block inactive, MITF TRPM1 inh inactive, PAX8 reporter inactive and EBV LMP1 NFkB 83.
O=C(Nc1ccc(N2CCN(C(=O)c3ccccc3)CC2)c(Cl)c1)c1ccco1 was read as Peg3 prom inh inactive, Shn3 3UTR inh inactive, HIF-2a block inactive, MITF TRPM1 inh inactive and EBV LMP1 NFkB inactive.
Screening Cc1nn(C)cc1NC(=O)C[C@H]1CC[C@@H]2[C@@H](COc3ccc(NC(=O)C4CCOCC4)cc3C(=O)N2C)O1 returned PAX8 reporter inactive.
Screening C#CCn1c(=NC(=O)c2ccc(S(=O)(=O)N3CCc4ccccc4C3)cc2)sc2cc(S(N)(=O)=O)ccc21 returned Peg3 prom inh 102.7, Shn3 3UTR inh 97.3, HIF-2a block inactive, MITF TRPM1 inh 90.4 and EBV LMP1 NFkB inactive.
For CCC(=O)N1CCN(c2ccc(NC(=O)c3cc4ccccc4o3)cc2Cl)CC1 the results were Peg3 prom inh 107.7, Shn3 3UTR inh inactive, HIF-2a block inactive, MITF TRPM1 inh inactive and EBV LMP1 NFkB inactive.
`COc1ccc(S(=O)(=O)Nc2ccc3c(c2)C(=O)N([C@H](C)CO)C[C@H](C)[C@@H](CN(C)C(=O)Nc2ccc(C(F)(F)F)cc2)OCCCC[C@@H](C)O3)cc1` gave PAX8 reporter inactive.
For CCc1ccc(OCc2n[nH]c(=S)n2Cc2ccccc2)cc1 the results were Peg3 prom inh inactive, Shn3 3UTR inh inactive, HIF-2a block inactive, MITF TRPM1 inh inactive, PAX8 reporter inactive and EBV LMP1 NFkB inactive.
Screening CC1CCN(c2ccc(-c3ccc(NC(=O)C(F)(F)F)cc3)nn2)CC1 returned Peg3 prom inh inactive, Shn3 3UTR inh inactive, HIF-2a block inactive, MITF TRPM1 inh inactive and EBV LMP1 NFkB 46.
Screening CC(C)NC(=O)N1[C@H](CO)[C@@H](c2ccccc2)[C@@H]1CN(C)C(=O)c1ccccc1 returned PAX8 reporter inactive.
For CC(C)C[C@H]1CNC(=S)N1CC1CCCN1C[C@H](CC(C)C)N1C[C@H](Cc2ccc(O)cc2)N(CC2CCCCCC2)C1=S (some centres undefined) the results were Peg3 prom inh 87, Shn3 3UTR inh inactive, HIF-2a block inactive, MITF TRPM1 inh inactive, PAX8 reporter inactive and EBV LMP1 NFkB inactive.
`COc1ccc2[nH]c3c(N4CCC(O)(c5cccc(C(F)(F)F)c5)CC4)ncnc3c2c1` gave Peg3 prom inh 57, Shn3 3UTR inh inactive, HIF-2a block inactive, MITF TRPM1 inh inactive, PAX8 reporter inactive and EBV LMP1 NFkB inactive.
